Records with an inconclusive call do not appear. Activity calls are given as the source filed them. The call rests on the fitted dose curve; in most records, active means well fitted curve in the direction sought with a large enough effect in the repeat runs; inconclusive means weak or mixed curves; inactive means no such curve, though single readings can be large; an effect the other way counts as inactive or inconclusive.
Legend:
[1] = qHTS RealTime-Glo MT Cell Viability Assay in HepG2 cells - 24 hour (AID 1224867); conditions: RealTime-Glo luminescence; series mostly up to 76.8 µM; further: nearly all actives have a fitted effect of over 50% in size
In short: (§1)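 Cell number in HepG2 cultures estimated from NanoLuc luminescence generated by metabolic reduction of a prosubstrate by living cells. The homogeneous, nonlytic format allowed repeated reads at 0, 8, 16, 24, 32 and 40 h of compound exposure.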

[2] = qHTS RealTime-Glo MT Cell Viability Assay in HEK293 cells - 32 hour (AID 1224868); conditions: RealTime-Glo luminescence; series mostly up to 76.8 µM; further: top concentration of the series differs between compounds; nearly all actives have a fitted effect of over 50% in size
In short: (§2)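 Homogeneous bioluminescent viability format in HEK293 cells (600 cells/well). Following 5 h at 37 C/5% CO2, 23 nL compound was pintooled; the signal was measured repeatedly during 40 h incubation.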

[3] = A CellTox Green Cytotoxicity Assay to monitor cytotoxicity in HEK293 cells - 0 hour (AID 1224869); conditions: CellTox Green fluorescence; series mostly up to 76.8 µM; further: nearly all actives have a fitted effect of over 50% in size
In short: (§3)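 Real-time, in one plate: 600 HEK293 cells/well with dead-cell DNA dye, pinned compound after 5 h, 37 C incubation over 40 h; viable cells give no appreciable fluorescence.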

[4] = qHTS RealTime-Glo MT Cell Viability Assay in HepG2 cells - 40 hour (AID 1224870); conditions: RealTime-Glo luminescence; series mostly up to 76.8 µM; further: nearly all actives have a fitted effect of over 50% in size
In short: (§4)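 Real-time viability: cells seeded at 600 per well together with NanoLuc and cell-permeant prosubstrate, compounds added after 5 h incubation. Luminescence tracked at 0, 8, 16, 24, 32 and 40 h of exposure.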

[5] = qHTS RealTime-Glo MT Cell Viability Assay in HEK293 cells - 16 hour (AID 1224872); conditions: RealTime-Glo luminescence; series mostly up to 76.8 µM
In short: as §2

[6] = qHTS RealTime-Glo MT Cell Viability Assay in HepG2 cells - 8 hour (AID 1224873); conditions: RealTime-Glo luminescence; series mostly up to 76.8 µM; further: nearly all actives have a fitted effect of over 55% in size
In short: as §4

[7] = qHTS RealTime-Glo MT Cell Viability Assay in HEK293 cells - 40 hour (AID 1224874); conditions: RealTime-Glo luminescence; max response: stronger effect = lower value; further: nearly all actives have a fitted effect of over 50% in size
In short: (§5)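 Kinetic, non-lysing viability readout. Seed HEK293 (600/well) with reagent, incubate 5 h at 37 C/5% CO2, pin 23 nL compound in DMSO, incubate at 37 C, read luminescence at 0, 8, 16, 24, 32, 40 h.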

[8] = A CellTox Green Cytotoxicity Assay to monitor cytotoxicity in HEK293 cells - 24 hour (AID 1224875); conditions: CellTox Green fluorescence; series mostly up to 76.8 µM; further: nearly all actives have a fitted effect of over 45% in size
In short: as §3

[9] = qHTS RealTime-Glo MT Cell Viability Assay in HepG2 cells - 32 hour (AID 1224877); conditions: RealTime-Glo luminescence; series mostly up to 76.8 µM; further: nearly all actives have a fitted effect of over 55% in size
In short: as §1

[10] = A CellTox Green Cytotoxicity Assay to monitor cytotoxicity in HepG2 cells - 24 hour (AID 1224878); conditions: CellTox Green fluorescence; series mostly up to 76.8 µM; further: nearly all actives have a fitted effect of over 45% in size
In short: (§6)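 Cytotoxicity was tracked as dead-cell DNA fluorescence in HepG2 cells treated with test compounds at 37 C; each time-point value comes from one kinetic series spanning 0, 8, 16, 24, 32 and 40 h.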

[11] = A CellTox Green Cytotoxicity Assay to monitor cytotoxicity in HepG2 cells - 40 hour (AID 1224879); conditions: CellTox Green fluorescence; series mostly up to 76.8 µM; further: nearly all actives have a fitted effect of over 40% in size
In short: as §6

[12] = qHTS RealTime-Glo MT Cell Viability Assay in HEK293 cells - 0 hour (AID 1224880); conditions: RealTime-Glo luminescence; series mostly up to 76.8 µM; further: top concentration of the series differs between compounds; nearly all actives have a fitted effect of over 45% in size
In short: as §5

[13] = A CellTox Green Cytotoxicity Assay to monitor cytotoxicity in HEK293 cells - 32 hour (AID 1224881); conditions: CellTox Green fluorescence; series mostly up to 76.8 µM; further: nearly all actives have a fitted effect of over 40% in size
In short: as §3

[14] = A CellTox Green Cytotoxicity Assay to monitor cytotoxicity in HepG2 cells - 0 hour (AID 1224882); conditions: CellTox Green fluorescence; series mostly up to 76.8 µM; further: nearly all actives have a fitted effect of over 35% in size
In short: as §6

[15] = A CellTox Green Cytotoxicity Assay to monitor cytotoxicity in HepG2 cells - 32 hour (AID 1224883); conditions: CellTox Green fluorescence; series mostly up to 76.8 µM; further: nearly all actives have a fitted effect of over 50% in size
In short: as §6

[16] = A CellTox Green Cytotoxicity Assay to monitor cytotoxicity in HEK293 cells - 8 hour (AID 1224884); conditions: CellTox Green fluorescence; series mostly up to 76.8 µM; further: nearly all actives have a fitted effect of over 35% in size
In short: as §3

[17] = A CellTox Green Cytotoxicity Assay to monitor cytotoxicity in HepG2 cells - 16 hour (AID 1224876); conditions: CellTox Green fluorescence; series mostly up to 76.8 µM; further: nearly all actives have a fitted effect of over 45% in size
In short: as §6

[18] = qHTS RealTime-Glo MT Cell Viability Assay in HepG2 cells - 16 hour (AID 1224885); conditions: RealTime-Glo luminescence; series mostly up to 76.8 µM; further: nearly all actives have a fitted effect of over 50% in size
In short: as §1

[19] = A CellTox Green Cytotoxicity Assay to monitor cytotoxicity in HEK293 cells - 40 hour (AID 1224871); conditions: CellTox Green fluorescence; series mostly up to 76.8 µM; further: nearly all actives have a fitted effect of over 45% in size
In short: as §3
On the % scale 0 is the no-effect control and ±100 the full control effect.

CCC(=O)c1ccc(O)cc1
inactive: outcome [1] | Potency [2] | Potency [3] | outcome [4] | Potency [5] | outcome [6] | max response [7] -7.06% | Potency [8] | outcome [9] | Potency [10] | Potency [11] | outcome [12] | Potency [13] | Potency [14] | Potency [15] | Potency [16]

CCCCC[Si](OCC)(OCC)OCC
inactive: outcome [1] | Potency [2] | Potency [3] | outcome [4] | Potency [5] | outcome [6] | max response [7] -19.8% | Potency [8] | Potency [17] | Potency [10] | Potency [11] | outcome [12] | Potency [13] | Potency [14] | Potency [15] | Potency [16] | outcome [18]

Nc1nc(=O)n([C@@H]2O[C@H](CO)[C@@H](O)[C@@H]2F)cc1I
inactive: outcome [1] | Potency [2] | Potency [3] | Potency [19] | Potency [5] | outcome [6] | max response [7] 3.93% | Potency [8] | Potency [17] | outcome [9] | Potency [10] | Potency [11] | outcome [12] | Potency [13] | Potency [14] | Potency [15] | Potency [16] | outcome [18]

CCCO
inactive: outcome [1] | Potency [2] | outcome [4] | Potency [19] | Potency [5] | outcome [6] | max response [7] 1.64% | Potency [8] | Potency [17] | outcome [9] | outcome [12] | Potency [13] | Potency [14] | Potency [16] | outcome [18]

CCCCC(CC)C(=O)OC(C)C (configuration not stated)
inactive: outcome [1] | Potency [2] | outcome [4] | Potency [5] | outcome [6] | max response [7] 3.8% | Potency [8] | Potency [17] | Potency [10] | Potency [11] | outcome [12] | Potency [13] | Potency [14] | Potency [15] | Potency [16]

CCCCC/C=C/CC(=O)OC
inactive: outcome [1] | Potency [2] | Potency [3] | Potency [19] | Potency [5] | outcome [6] | max response [7] -0.743% | Potency [8] | Potency [17] | outcome [9] | Potency [10] | Potency [11] | outcome [12] | Potency [13] | Potency [14] | Potency [15] | Potency [16]

C[Si]1(C)N[Si](C)(C)N[Si](C)(C)N1
inactive: outcome [1] | Potency [2] | Potency [3] | Potency [19] | Potency [5] | max response [7] 16.3% | Potency [8] | Potency [17] | outcome [9] | Potency [10] | outcome [12] | Potency [13] | Potency [14] | Potency [15] | Potency [16]

CCCC(C)CC (configuration not stated)
inactive: outcome [1] | Potency [2] | outcome [4] | Potency [19] | Potency [5] | outcome [6] | max response [7] 1.42% | Potency [8] | Potency [17] | outcome [9] | Potency [10] | Potency [11] | outcome [12] | Potency [13] | Potency [14] | Potency [15] | Potency [16] | outcome [18]

Nc1ccc(S(=O)(=O)Nc2ccccn2)cc1
inactive: outcome [1] | Potency [2] | Potency [3] | Potency [19] | Potency [5] | outcome [6] | max response [7] -4.15% | Potency [8] | Potency [17] | outcome [9] | Potency [10] | outcome [12] | Potency [13] | Potency [14] | Potency [15] | Potency [16] | outcome [18]

C/C=C(\C)C(=O)OCC/C=C\CC
inactive: outcome [1] | Potency [2] | Potency [3] | Potency [19] | Potency [5] | outcome [6] | max response [7] 2.25% | Potency [8] | Potency [17] | Potency [10] | Potency [11] | outcome [12] | Potency [13] | Potency [14] | Potency [15] | Potency [16] | outcome [18]

C[C@H]1O[C@H](O[C@H]2[C@H](O)[C@@H](O)[C@@H](O[C@H]3[C@H](O)[C@@H](O)[C@H](O)O[C@@H]3CO)O[C@@H]2CO)[C@H](O)[C@@H](O)[C@@H]1N[C@H]1C=C(CO)[C@@H](O)[C@H](O)[C@H]1O
inactive: outcome [1] | Potency [2] | Potency [3] | Potency [19] | Potency [5] | max response [7] 6.78% | Potency [8] | Potency [17] | outcome [9] | Potency [10] | Potency [11] | outcome [12] | Potency [13] | Potency [14] | Potency [15] | Potency [16] | outcome [18]

O=C(Nc1cccc(C2=NCCN2)c1)Nc1cccc(C2=NCCN2)c1
inactive: activity change, negative = cytotoxicity [1] 1.81% [at 15.8 µM] | activity change, negative = cytotoxic [2] -5.26% [at 15.8 µM] | cytotoxicity [3] -3.81% [at 15.8 µM] | cytotoxicity increase [19] -2.61% [at 15.8 µM] | activity change, negative = cytotoxicity [5] -0.101% [at 15.8 µM] | viability change, negative = cytotoxic [6] 1.42% [at 15.8 µM] | max response [7] -2.84% | activity change [8] -4.45% [at 15.8 µM, stronger effect = higher value] | cytotoxicity increase [17] -11.3% [at 15.8 µM] | activity change, negative = cytotoxic [9] 2.71% [at 15.8 µM] | cytotoxicity [10] -8.34% [at 15.8 µM] | cytotoxicity increase [11] -7.03% [at 15.8 µM] | activity change, negative = cytotoxicity [12] -5.15% [at 15.8 µM] | cytotoxicity increase [13] -2.02% [at 15.8 µM] | cytotoxicity [14] -0.131% [at 15.8 µM] | cytotoxicity increase [15] -8.68% [at 15.8 µM] | cytotoxicity increase [16] -6.06% [at 15.8 µM]

NCCc1ccn[nH]1
inactive: outcome [1] | Potency [2] | outcome [4] | Potency [19] | Potency [5] | max response [7] 6.3% | Potency [8] | Potency [17] | outcome [9] | Potency [10] | Potency [11] | outcome [12] | Potency [13] | Potency [14] | Potency [15] | Potency [16] | outcome [18]

CCC(O)C(C)(C)C (configuration not stated)
inactive: outcome [1] | Potency [2] | Potency [3] | outcome [4] | Potency [5] | outcome [6] | max response [7] 2.07% | Potency [17] | outcome [9] | Potency [10] | outcome [12] | Potency [14] | Potency [15] | Potency [16] | outcome [18]

Cc1ccc(S(=O)(=O)NC(=O)NC2CCCCCCC2)cc1
inactive: outcome [1] | Potency [2] | Potency [3] | Potency [19] | Potency [5] | outcome [6] | max response [7] 0.902% | Potency [8] | outcome [9] | Potency [11] | outcome [12] | Potency [13] | Potency [14] | Potency [15] | Potency [16] | outcome [18]

Reference: PubChem BioAssay (Tox21)
